Drawing on PubChem BioAssay (EPA / NIEHS), this text covers outcome and AC50 for five molecules.

The target in experiment [1] is Myc proto-oncogene protein (Homo sapiens) (UniProt P01106). The experiment is described as follows: ATG_Myc_CIS: Attagene CIS-FACTORIAL HepG2 Assay for human Myelocytomatosis (Myc) Proto-Oncogene Transcription Factor (AID 2282990). The conditions noted are these: HepG2, Attagene cis-reporter transcription factor activity; actives raise or lower the signal. Summed up:
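Transiently transfected HepG2 cells bearing cis-promoter reporter units for endogenous transcription factors; 24 h exposure. Reporter mRNA measured by RT-PCR, 6-FAM primer extension, HpaI cut and capillary electrophoresis; bidirectional fit relative to DMSO.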

The nature of experiment [2]: ATG_NF_kB_CIS: Attagene CIS-FACTORIAL HepG2 Assay for human Nuclear Factor Kappa B (NF-kB) (AID 2282991). Particulars: HepG2 Attagene cis-factorial NF-kB reporter mRNA; actives raise or lower the signal. The essentials:
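HepG2 cells transiently transfected with multiplexed cis-element reporter units measuring endogenous transcription factor activity; reporter mRNA read 24 h after dosing by RT-PCR, fluorescent labelling, HpaI digestion and capillary electrophoresis. Bidirectional fit against DMSO baseline.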

Experiment [3] can be described thus: ATG_NRF2_ARE_CIS: Attagene CIS-FACTORIAL HepG2 Assay for human Nuclear Factor Erythroid 2 Related Factor 2 (NFR2) response to Antioxidant Response Elements (ARE) (AID 2282992).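 On AC50: reporter mRNA level measured by RT-PCR and capillary electrophoresis fluorescence.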 Particulars: HepG2 Attagene ARE/NRF2 reporter, transcription factor activity; actives raise or lower the signal. Summed up: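 Transient MRTU transfection of HepG2; 24 h compound exposure; TriZol RNA, RT with oligo(dT), PCR, 6-FAM primer extension, HpaI cut, CE. Bidirectional fit vs DMSO.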

Experiment [4] in a line: ATG_Oct_MLP_CIS: Attagene CIS-FACTORIAL HepG2 Assay for human Octamer-Binding Transcription Factor (Oct) (AID 2282993). The conditions noted are these: HepG2 Attagene cis-factorial Oct reporter, mRNA; actives raise or lower the signal. The essentials: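 Transfected HepG2 cells, 24 h treatment. Reporter mRNA quantified by RT-PCR–capillary electrophoresis; bidirectional fitting against DMSO.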

Experiment [5] is described as follows: BSK_3C_TissueFactor: BioMAP Diversity Plus: 3C Assay for Tissue Factor Biomarker Activity (AID 2282997). The conditions noted are these: BioMAP 3C HUVEC, tissue factor biomarker readout; actives raise or lower the signal. Summed up: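 Values derive from bidirectional curve fitting against DMSO of Tissue Factor ELISA signals, taken 24 h after dosing primary human umbilical vein endothelial cells.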

Experiment [6] is described as follows: BSK_3C_uPAR: BioMAP Diversity Plus: 3C Assay for Urokinase-type plasminogen activator receptor (uPAR) Biomarker Activity (AID 2282998). The conditions noted are these: BioMAP 3C HUVEC, uPAR biomarker ELISA; actives raise or lower the signal. The essentials: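 Readout: ELISA for surface uPAR. System: human umbilical vein endothelial primary cells, 24 h after chemical exposure. Analysis: bidirectional fit, DMSO baseline.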
On the technique in general: An ELISA detects its analyte on a solid surface through an enzyme-linked reagent.

Experiment [7] is described as follows: BSK_3C_VCAM1: BioMAP Diversity Plus: 3C Assay for Vascular cell adhesion molecule 1 (VCAM1) Biomarker Activity (AID 2282999). The conditions noted are these: BioMAP 3C HUVEC, VCAM1 ELISA, cytokine-stimulated; actives raise or lower the signal. Summed up: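 Human umbilical vein endothelial cells (3C system), biomarker read by ELISA 24 h after dosing; bidirectional fit against DMSO baseline. Cytotoxicity tracked by SRB total-protein staining in parallel cultures at biomarker time.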

Experiment [8] is described as follows: BSK_4H_Eotaxin3: BioMAP Diversity Plus: 4H Assay for Eotaxin 3 Biomarker Activity (AID 2283000).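 On outcome: CCL26 protein level quantified by ELISA in parallel with SRB cytotoxicity check.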 Particulars: primary human endothelial cells (HUVEC); actives raise or lower the signal. Summed up:
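Endothelial primary cells (human umbilical vein) exposed to compound for 24 h. ELISA detection of Eotaxin-3.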

The target in experiment [9] is human Peroxisome Proliferator-activated Receptor delta (PPARd), PPARD (gene 5467) (UniProt Q03181). Kind of experiment: ATG_PPARd_TRANS: Attagene TRANS-FACTORIAL HepG2 Assay for human Peroxisome Proliferator-activated Receptor delta (PPARd) (AID 2283002; active means hit-call score of the fitted dose curve at least 0.9, where 1 is the maximum). The essentials:
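HepG2 cells transiently transfected with GAL4-UAS multiplexed reporter units driven by exogenous chimeric NR-GAL4 proteins; 24 h compound exposure. Reporter mRNA measured by RT-PCR, 6-FAM primer extension, HpaI digestion and capillary electrophoresis; gain of signal fitted relative to DMSO.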

Read-out in experiment [10]: Intercellular Adhesion Molecule 1 (ICAM1), ICAM1 (gene 3383)
The experiment is described as follows: BSK_3C_ICAM1: BioMAP Diversity Plus: 3C Assay for Intercellular Adhesion Molecule 1 (ICAM1) Biomarker Activity (AID 2283003). The conditions noted are these: primary human endothelial cells (HUVEC); actives raise or lower the signal. The essentials: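 Primary human umbilical vein endothelial cells in the BioMAP 3C system were exposed to chemicals for 24 h, then ICAM-1 was quantified by ELISA. Activity was fitted bidirectionally against the DMSO negative control baseline.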

Experiment [11] concerns the target human Retinoic Acid Receptor beta (RARb), RARB (gene 5915) (UniProt P10826). Kind of experiment: ATG_RARb_TRANS: Attagene TRANS-FACTORIAL HepG2 Assay for human Retinoic Acid Receptor beta (AID 2283004; active means hit-call score of the fitted dose curve at least 0.9, where 1 is the maximum). The essentials:
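HepG2, transient MRTU transfection, NR–Gal4 chimera, 24 h treatment; RT-PCR plus CE fluorescence detection of reporter mRNA; gain of signal vs DMSO.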

Experiment [12] has as its target Retinoic acid receptor alpha (Homo sapiens) (UniProt P10276). Kind of experiment: ATG_RARa_TRANS: Attagene TRANS-FACTORIAL HepG2 Assay for human Retinoic Acid Receptor alpha (RARa) (AID 2283005; active means hit-call score of the fitted dose curve at least 0.9, where 1 is the maximum). Summed up: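 HepG2 transiently transfected with multiplex GAL4-UAS reporter units including a human RARa–GAL4 chimera; 24 h compound exposure. Reporter mRNA quantified by RT-PCR, 6-FAM labeling and capillary electrophoresis; gain of signal versus DMSO.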

Experiment [13] in a line: BSK_3C_Proliferation: Cell Proliferation Assessment in the BioMAP Diversity Plus: 3C Assay (AID 2283006).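 On AC50: potency may reflect either rise or fall in cell number versus DMSO.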 Particulars: primary human endothelial cells (HUVEC). The essentials: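 Human umbilical vein endothelial cells were grown sub-confluent and exposed to chemical for 48 h, then fixed with 10% TCA and stained with 0.1% sulforhodamine B; absorbance at 560 nm gave relative cell number, fitted bidirectionally against DMSO baseline.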

Experiment [14] concerns the target Peroxisome proliferator-activated receptor gamma (Homo sapiens) (UniProt P37231). The experiment is described as follows: ATG_PPARg_TRANS: Attagene TRANS-FACTORIAL HepG2 Assay for human Peroxisome Proliferator-activated Receptor-gamma (PPARg) (AID 2283007; active means hit-call score of the fitted dose curve at least 0.9, where 1 is the maximum). The essentials: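 HepG2 cells transiently transfected with multiplexed GAL4-UAS reporter units and exogenous chimeric NR-Gal4 proteins; reporter mRNA quantified after 24 h compound exposure by RT-PCR, fluorescent labelling, HpaI digestion and capillary electrophoresis; gain-of-signal fitted versus DMSO baseline.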

The target in experiment [15] is Nuclear receptor subfamily 1 group I member 2 (Homo sapiens) (UniProt O75469). Kind of experiment: ATG_PXR_TRANS: Attagene TRANS-FACTORIAL HepG2 Assay for human Pregnane X Receptor (PXR) (AID 2283008; active means hit-call score of the fitted dose curve at least 0.9, where 1 is the maximum). Summed up: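 Read-out is fluorescence of labelled reporter cDNA fragments separated by capillary electrophoresis after RT-PCR and HpaI digestion. Source: HepG2 cells carrying PXR-GAL4/UAS reporter constructs, treated 24 h; activity fitted upward relative to DMSO.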
Sequence of Nuclear receptor subfamily 1 group I member 2 (Homo sapiens) (O75469 whole entry, looked up, the tested form may be a part): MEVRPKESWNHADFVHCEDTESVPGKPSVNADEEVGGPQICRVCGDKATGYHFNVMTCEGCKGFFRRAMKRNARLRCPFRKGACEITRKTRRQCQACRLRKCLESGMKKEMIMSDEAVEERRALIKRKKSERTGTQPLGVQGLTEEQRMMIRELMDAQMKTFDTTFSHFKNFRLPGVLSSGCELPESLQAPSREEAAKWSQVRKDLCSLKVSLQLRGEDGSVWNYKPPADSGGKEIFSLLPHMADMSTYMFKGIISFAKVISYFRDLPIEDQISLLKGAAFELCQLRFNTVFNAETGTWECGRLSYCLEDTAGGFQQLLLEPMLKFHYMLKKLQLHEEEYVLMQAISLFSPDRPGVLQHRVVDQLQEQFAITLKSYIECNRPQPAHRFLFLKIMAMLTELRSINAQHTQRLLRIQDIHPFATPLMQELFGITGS

Experiment [16] concerns the target human Retinoic Acid Receptor gamma (RARg), RARG (gene 5916) (UniProt P13631). The experiment is described as follows: ATG_RARg_TRANS: Attagene TRANS-FACTORIAL HepG2 Assay for human Retinoic Acid Receptor gamma (RARg) (AID 2283009; active means hit-call score of the fitted dose curve at least 0.9, where 1 is the maximum). The essentials: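 HepG2 cells transiently transfected with multiplexed reporter units expressing chimeric RARg-GAL4 and GAL4-UAS-driven reporters; 24 h compound exposure. Reporter mRNA quantified by RT-PCR with fluorescent labelling and capillary electrophoresis; gain-of-signal fitted relative to DMSO baseline.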

In experiment [17] the target is Cellular tumor antigen p53 (Homo sapiens) (UniProt P04637). Kind of experiment: ATG_p53_CIS: Attagene CIS-FACTORIAL HepG2 Assay for human p53 Transcription Factor (AID 2282994). Particulars: HepG2 p53 cis-element reporter, Attagene mRNA; actives raise or lower the signal. Summed up: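 HepG2, transient MRTU transfection (cis promoter elements, endogenous TFs); 24 h dosing; RNA isolation, RT-PCR, 6-FAM primer extension, HpaI digest, CE fluorescence; bidirectional fit vs DMSO.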
Sequence of Cellular tumor antigen p53 (Homo sapiens) (P04637 whole entry, looked up): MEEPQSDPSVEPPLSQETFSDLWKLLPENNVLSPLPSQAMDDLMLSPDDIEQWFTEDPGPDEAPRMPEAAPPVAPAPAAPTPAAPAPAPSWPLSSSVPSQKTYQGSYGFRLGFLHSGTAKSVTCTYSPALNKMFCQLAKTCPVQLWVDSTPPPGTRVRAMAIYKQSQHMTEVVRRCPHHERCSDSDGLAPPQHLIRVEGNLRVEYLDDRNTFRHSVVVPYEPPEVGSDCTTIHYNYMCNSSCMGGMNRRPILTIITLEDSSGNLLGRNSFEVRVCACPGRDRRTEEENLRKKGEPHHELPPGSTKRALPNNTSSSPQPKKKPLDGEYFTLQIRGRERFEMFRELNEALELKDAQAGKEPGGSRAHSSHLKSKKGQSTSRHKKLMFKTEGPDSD

For experiment [18], the target named is human Peroxisome Proliferator-activated Receptor alpha (PPARa), PPARA (gene 5465) (UniProt Q07869). Kind of experiment: ATG_PPARa_TRANS: Attagene TRANS-FACTORIAL HepG2 Assay for human Peroxisome Proliferator-activated Receptor alpha (PPARa) (AID 2283001; active means hit-call score of the fitted dose curve at least 0.9, where 1 is the maximum). The essentials:
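Measures transcriptional activity of an exogenous chimeric PPARa-Gal4 protein in transiently transfected HepG2 cells after 24 h dosing. Reporter mRNA quantified via RT-PCR and capillary electrophoresis; DMSO served as negative control.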

The nature of experiment [19]: ATG_NFI_CIS: Attagene CIS-FACTORIAL HepG2 Assay for human Nuclear Factor I (NFI) (AID 2282989). Particulars: HepG2 cis-regulatory reporter, NFI response element transcription; actives raise or lower the signal. The essentials: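 Reporter transcription driven by endogenous transcription factors in HepG2 cells; 24 h treatment. Quantitation by labelled RT-PCR fragments on capillary electrophoresis, gain- or loss-of-signal relative to DMSO.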

Each structure is given as a SMILES string. Where “and” joins values, the source holds several entries; their conditions need not be identical. Equal values may be shown once. Results filed as inconclusive are left out. More than one record can exist for a structure, and the calls need not agree. Calls of active or inactive are those of the source. How the source made its calls, unless noted: active means hit-call score of the fitted dose curve at least 0.9, where 1 is the maximum; inactive means score below 0.9.

Sequence of human Retinoic Acid Receptor beta (RARb), RARB (gene 5915) (P10826 whole entry, looked up, the tested form may be a part): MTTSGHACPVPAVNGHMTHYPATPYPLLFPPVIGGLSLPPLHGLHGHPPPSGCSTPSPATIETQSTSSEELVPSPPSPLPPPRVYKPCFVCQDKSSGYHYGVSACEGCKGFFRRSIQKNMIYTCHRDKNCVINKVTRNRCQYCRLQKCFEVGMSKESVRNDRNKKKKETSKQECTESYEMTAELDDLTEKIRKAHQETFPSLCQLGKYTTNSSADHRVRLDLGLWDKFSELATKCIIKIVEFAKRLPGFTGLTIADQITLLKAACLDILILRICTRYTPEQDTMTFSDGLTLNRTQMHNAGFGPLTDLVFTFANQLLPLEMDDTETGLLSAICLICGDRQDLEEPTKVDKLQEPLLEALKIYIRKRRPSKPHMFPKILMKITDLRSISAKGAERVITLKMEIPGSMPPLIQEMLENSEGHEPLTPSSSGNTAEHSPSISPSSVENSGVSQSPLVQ
Sequence of Peroxisome proliferator-activated receptor gamma (Homo sapiens) (P37231 whole entry, looked up, the tested form may be a part): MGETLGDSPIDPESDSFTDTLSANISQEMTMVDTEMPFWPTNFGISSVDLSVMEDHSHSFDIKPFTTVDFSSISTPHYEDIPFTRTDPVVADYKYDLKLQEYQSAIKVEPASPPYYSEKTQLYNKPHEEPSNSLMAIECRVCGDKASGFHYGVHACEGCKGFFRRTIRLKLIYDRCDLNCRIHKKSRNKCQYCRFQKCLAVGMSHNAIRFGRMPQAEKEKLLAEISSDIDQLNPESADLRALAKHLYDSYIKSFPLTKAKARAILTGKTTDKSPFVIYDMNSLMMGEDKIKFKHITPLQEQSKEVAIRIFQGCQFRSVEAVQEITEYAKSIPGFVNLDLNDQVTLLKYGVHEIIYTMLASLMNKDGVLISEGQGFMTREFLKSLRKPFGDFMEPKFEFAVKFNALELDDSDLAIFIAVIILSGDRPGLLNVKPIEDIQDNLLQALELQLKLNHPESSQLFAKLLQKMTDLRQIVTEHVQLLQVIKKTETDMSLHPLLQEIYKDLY
Sequence of Myc proto-oncogene protein (Homo sapiens) (P01106 whole entry, looked up): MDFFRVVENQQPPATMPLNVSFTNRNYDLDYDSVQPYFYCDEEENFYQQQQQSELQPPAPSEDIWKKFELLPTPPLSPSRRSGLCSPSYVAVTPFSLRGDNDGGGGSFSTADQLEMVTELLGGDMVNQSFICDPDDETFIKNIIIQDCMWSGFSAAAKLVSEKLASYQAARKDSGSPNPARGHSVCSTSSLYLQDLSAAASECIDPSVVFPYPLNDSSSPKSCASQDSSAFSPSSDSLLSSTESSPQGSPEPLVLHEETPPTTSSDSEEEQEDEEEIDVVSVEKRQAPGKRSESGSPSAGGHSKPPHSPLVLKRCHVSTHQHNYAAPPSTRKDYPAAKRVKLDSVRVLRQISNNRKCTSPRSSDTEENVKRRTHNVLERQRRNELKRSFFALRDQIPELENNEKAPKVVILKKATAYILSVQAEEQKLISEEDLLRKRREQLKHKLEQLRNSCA
Sequence of human Peroxisome Proliferator-activated Receptor delta (PPARd), PPARD (gene 5467) (Q03181 whole entry, looked up, the tested form may be a part): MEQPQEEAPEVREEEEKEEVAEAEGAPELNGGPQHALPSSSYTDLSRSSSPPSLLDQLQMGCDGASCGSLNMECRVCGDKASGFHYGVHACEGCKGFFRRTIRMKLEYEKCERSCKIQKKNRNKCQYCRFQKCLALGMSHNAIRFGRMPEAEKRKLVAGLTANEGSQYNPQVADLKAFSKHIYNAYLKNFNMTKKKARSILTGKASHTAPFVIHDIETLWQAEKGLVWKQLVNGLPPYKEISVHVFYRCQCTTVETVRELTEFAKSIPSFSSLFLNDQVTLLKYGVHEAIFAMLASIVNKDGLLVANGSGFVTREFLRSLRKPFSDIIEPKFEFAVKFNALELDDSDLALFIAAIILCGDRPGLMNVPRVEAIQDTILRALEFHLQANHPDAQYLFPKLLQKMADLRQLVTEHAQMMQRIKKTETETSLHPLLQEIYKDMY
Sequence of Retinoic acid receptor alpha (Homo sapiens) (P10276 whole entry, looked up, the tested form may be a part): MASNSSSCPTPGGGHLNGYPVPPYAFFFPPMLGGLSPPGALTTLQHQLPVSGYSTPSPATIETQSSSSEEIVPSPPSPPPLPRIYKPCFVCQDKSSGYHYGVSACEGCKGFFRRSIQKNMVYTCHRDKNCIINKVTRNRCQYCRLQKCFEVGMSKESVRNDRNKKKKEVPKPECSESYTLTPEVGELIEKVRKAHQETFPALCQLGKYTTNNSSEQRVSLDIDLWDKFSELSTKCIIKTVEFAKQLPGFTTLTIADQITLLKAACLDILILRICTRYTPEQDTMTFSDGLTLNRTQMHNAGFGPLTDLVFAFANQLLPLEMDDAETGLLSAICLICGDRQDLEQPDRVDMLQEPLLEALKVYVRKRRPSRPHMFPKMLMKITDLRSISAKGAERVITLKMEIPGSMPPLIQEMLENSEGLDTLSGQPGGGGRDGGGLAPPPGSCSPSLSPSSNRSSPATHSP
Sequence of human Retinoic Acid Receptor gamma (RARg), RARG (gene 5916) (P13631 whole entry, looked up, the tested form may be a part): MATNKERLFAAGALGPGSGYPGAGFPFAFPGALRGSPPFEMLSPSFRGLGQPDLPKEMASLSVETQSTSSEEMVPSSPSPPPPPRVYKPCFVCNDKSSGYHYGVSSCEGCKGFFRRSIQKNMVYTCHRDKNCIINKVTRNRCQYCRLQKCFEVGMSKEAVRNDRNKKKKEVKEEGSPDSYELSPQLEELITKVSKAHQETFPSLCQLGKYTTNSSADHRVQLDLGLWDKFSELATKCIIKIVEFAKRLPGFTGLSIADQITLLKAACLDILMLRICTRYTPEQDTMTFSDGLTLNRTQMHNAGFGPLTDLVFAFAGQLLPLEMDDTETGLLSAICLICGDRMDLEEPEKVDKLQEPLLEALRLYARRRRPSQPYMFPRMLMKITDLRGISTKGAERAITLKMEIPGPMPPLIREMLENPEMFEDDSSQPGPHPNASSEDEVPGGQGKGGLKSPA
Sequence of human Peroxisome Proliferator-activated Receptor alpha (PPARa), PPARA (gene 5465) (Q07869 whole entry, looked up, the tested form may be a part): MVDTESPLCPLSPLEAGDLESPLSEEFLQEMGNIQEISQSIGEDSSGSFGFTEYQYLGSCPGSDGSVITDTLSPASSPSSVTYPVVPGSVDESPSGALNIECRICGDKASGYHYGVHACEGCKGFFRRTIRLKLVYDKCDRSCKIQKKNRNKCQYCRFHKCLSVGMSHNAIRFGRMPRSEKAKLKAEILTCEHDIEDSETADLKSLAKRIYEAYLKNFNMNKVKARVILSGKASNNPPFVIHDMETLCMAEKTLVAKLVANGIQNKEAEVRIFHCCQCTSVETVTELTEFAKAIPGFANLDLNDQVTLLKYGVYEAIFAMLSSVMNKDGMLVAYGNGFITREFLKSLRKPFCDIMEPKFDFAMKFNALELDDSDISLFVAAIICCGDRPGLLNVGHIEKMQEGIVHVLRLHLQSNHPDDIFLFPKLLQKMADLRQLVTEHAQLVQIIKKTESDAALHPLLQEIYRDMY

The AC50 is the concentration at which the activity in the assay is half-maximal. `O=C(O)C(F)(F)C(F)(F)C(F)(F)C(F)(F)C(F)(F)C(F)(F)C(F)(F)C(F)(F)C(F)(F)C(F)(F)C(F)(F)C(F)(F)C(F)(F)F`: the call in experiment [1], in experiment [4], in experiment [5], in experiment [6], in experiment [7] and in experiment [8] was inactive. The molecule was called inactive in experiment [9], in [10], in experiment [11], in experiment [12], in experiment [14] and in experiment [15]. The call in [16] was inactive. Moreover, the AC50 in experiment [2] is 26.2 µM (active); in experiment [3] it was 26.1 µM (active); in [8], 1.32 µM (active); in [13], 1.29 µM (active) and 252 nM (active).
For the molecule `FC(F)(F)C(F)(F)C(F)(F)C(F)(F)C(F)(F)C(F)(F)CCS`, the molecule was classed as inactive in [1], in experiment [2], in experiment [3], in experiment [17], in experiment [5] and in [6]. The outcome in experiment [7], in [8], in [9], in experiment [10], in experiment [13] and in experiment [14] was inactive. For the same molecule, in [15], the outcome was inactive.
Consider `CS(C)(=O)=O`, for which the outcome in experiment [1], in [2], in experiment [4], in experiment [5], in experiment [6] and in experiment [8] was inactive. In addition, the result in experiment [18], in experiment [10], in experiment [13] and in experiment [15] was inactive. In addition, the AC50 in experiment [3] was 27.5 µM (active).
For `C1COCCN1`, the molecule was classed as inactive in experiment [19], in [1], in experiment [3], in [4], in experiment [17] and in experiment [9]. The result in [11], in [12] and in [15] was inactive.
With `CC(C)OC(=O)c1ccccc1C(=O)OC(C)C`, the molecule was called inactive in experiment [1], in experiment [2], in experiment [3], in [4], in [11] and in experiment [12]. In experiment [16], the outcome was inactive. Besides, the concentration at half-maximal activity (AC50) in experiment [14] was 100 µM (active); in experiment [15], 5.74 µM (active).
